From paper PMC7862700, “An all-to-all approach to the identification of sequence-specific readers for epigenetic DNA modifications on cytosine”

biological target: T1, ETV3L (Homo sapiens, UniProt Q6ZN32 1-361); assay: DAPPL (digital affinity profiling via proximity ligation, sequencing); 10 mM Tris-HCl pH 7.5, 50 mM NaCl, 1 mM DTT, 4% glycerol, room temperature, 30 min; GST-TFs on glutathione beads, 16-mer random dsDNA library, 0.1% formaldehyde crosslink after washing; high values mean tight binding; conditions: protein: recombinant; tags: N-terminal GST; dsDNA, one strand shown
T1 sequence: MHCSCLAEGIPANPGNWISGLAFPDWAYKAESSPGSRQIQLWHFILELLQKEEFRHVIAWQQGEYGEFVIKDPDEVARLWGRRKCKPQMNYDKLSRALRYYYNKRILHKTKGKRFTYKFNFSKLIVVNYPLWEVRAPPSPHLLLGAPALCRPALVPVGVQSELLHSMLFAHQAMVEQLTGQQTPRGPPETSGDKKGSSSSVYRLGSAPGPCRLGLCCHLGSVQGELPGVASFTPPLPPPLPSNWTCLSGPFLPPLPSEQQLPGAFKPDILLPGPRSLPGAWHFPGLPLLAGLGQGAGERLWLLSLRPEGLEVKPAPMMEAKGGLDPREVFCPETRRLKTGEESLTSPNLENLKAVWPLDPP
Procedure, shortened: (§1)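 Binding signal is each hexamer's read frequency for a factor divided by its frequency in the tag-only sample. The factors were GST-fused human transcription factors from yeast, captured on glutathione beads, DNA-barcoded and pooled with that sample. Pools were incubated with 200 nmole of a random double-stranded 16-mer DNA library in Tris/NaCl/DTT/glycerol buffer at room temperature for 30 min, then washed, crosslinked with 0.1% formaldehyde, proximity-ligated with BsaI/T4 ligase (1 h, 37 °C), PCR-amplified and sequenced on an Illumina NextSeq500.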

Row | Sequence | binding signal
1 | CCGACA | 1.24 fold enrichment (6-mer frequency, TF over GST control)
2 | CGGAAG | 2.71 fold enrichment (6-mer frequency, TF over GST control)
3 | TTTAAT | 1.37 fold enrichment (6-mer frequency, TF over GST control)
4 | GGAACA | 1.07 fold enrichment (6-mer frequency, TF over GST control)
5 | TGATAT | 1.09 fold enrichment (6-mer frequency, TF over GST control)
6 | CTTGTC | 1.25 fold enrichment (6-mer frequency, TF over GST control)
7 | ATACGC | 1.14 fold enrichment (6-mer frequency, TF over GST control)
8 | TGACGA | 1.07 fold enrichment (6-mer frequency, TF over GST control)
9 | CCGCAA | 1.23 fold enrichment (6-mer frequency, TF over GST control)
10 | ACCCCC | 1.16 fold enrichment (6-mer frequency, TF over GST control)
11 | TCAAAT | 1.13 fold enrichment (6-mer frequency, TF over GST control)
12 | GATTTG | 1.18 fold enrichment (6-mer frequency, TF over GST control)
13 | CGTCAC | 1.15 fold enrichment (6-mer frequency, TF over GST control)
14 | TTCGAG | 1.36 fold enrichment (6-mer frequency, TF over GST control)
15 | GGTTTC | 1.52 fold enrichment (6-mer frequency, TF over GST control)
16 | ACTGCG | 1.26 fold enrichment (6-mer frequency, TF over GST control)
17 | ACTGAC | 1.19 fold enrichment (6-mer frequency, TF over GST control)
18 | AAGTTG | 1.11 fold enrichment (6-mer frequency, TF over GST control)
19 | CGCACT | 1.29 fold enrichment (6-mer frequency, TF over GST control)
20 | ACATCG | 1.18 fold enrichment (6-mer frequency, TF over GST control)

biological target: T2, ETS2 (Homo sapiens, UniProt P15036 1-469); assay: as above; conditions: protein: recombinant; tags: N-terminal GST; dsDNA, one strand shown
T2 sequence: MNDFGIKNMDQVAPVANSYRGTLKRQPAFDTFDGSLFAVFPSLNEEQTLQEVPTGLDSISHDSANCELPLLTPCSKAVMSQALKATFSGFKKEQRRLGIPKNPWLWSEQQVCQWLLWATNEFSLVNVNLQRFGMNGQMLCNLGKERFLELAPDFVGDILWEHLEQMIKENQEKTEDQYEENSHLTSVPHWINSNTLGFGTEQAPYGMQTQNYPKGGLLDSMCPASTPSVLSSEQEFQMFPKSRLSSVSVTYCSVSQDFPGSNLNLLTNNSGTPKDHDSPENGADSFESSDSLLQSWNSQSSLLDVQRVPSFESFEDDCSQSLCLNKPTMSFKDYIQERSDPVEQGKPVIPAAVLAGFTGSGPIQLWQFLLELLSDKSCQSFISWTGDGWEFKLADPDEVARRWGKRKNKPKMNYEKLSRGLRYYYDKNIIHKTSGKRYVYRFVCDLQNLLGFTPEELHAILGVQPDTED
Procedure, shortened: as §1

Row | Sequence | binding signal
21 | GTCACA | 1.14 fold enrichment (6-mer frequency, TF over GST control)
22 | ATGGGT | 1.37 fold enrichment (6-mer frequency, TF over GST control)
23 | GTTTGA | 1.26 fold enrichment (6-mer frequency, TF over GST control)
24 | ATTGGG | 1.12 fold enrichment (6-mer frequency, TF over GST control)
25 | CGTCCC | 1.38 fold enrichment (6-mer frequency, TF over GST control)
26 | GCTCTG | 1.12 fold enrichment (6-mer frequency, TF over GST control)
27 | TTCCCT | 1.75 fold enrichment (6-mer frequency, TF over GST control)
28 | CCGGCC | 1.05 fold enrichment (6-mer frequency, TF over GST control)
29 | TTCTTG | 1.39 fold enrichment (6-mer frequency, TF over GST control)
30 | TGTTTG | 1.32 fold enrichment (6-mer frequency, TF over GST control)
31 | ATTGCC | 1.25 fold enrichment (6-mer frequency, TF over GST control)
32 | ACGCCC | 1.12 fold enrichment (6-mer frequency, TF over GST control)
33 | CACTCC | 1.17 fold enrichment (6-mer frequency, TF over GST control)
34 | AAAAAA | 1.34 fold enrichment (6-mer frequency, TF over GST control)
35 | CAGGAA | 1.75 fold enrichment (6-mer frequency, TF over GST control)
36 | GCCCGC | 1.02 fold enrichment (6-mer frequency, TF over GST control)
37 | TACGTC | 1.2 fold enrichment (6-mer frequency, TF over GST control)
38 | TAATCC | 1.36 fold enrichment (6-mer frequency, TF over GST control)
39 | GCGGAA | 1.42 fold enrichment (6-mer frequency, TF over GST control)
40 | TGATGT | 1.29 fold enrichment (6-mer frequency, TF over GST control)

Row | Sequence | binding signal
41 | CCGACA | 1.26 fold enrichment (6-mer frequency, TF over GST control)
42 | CGGAAG | 3.01 fold enrichment (6-mer frequency, TF over GST control)
43 | TTTAAT | 1.37 fold enrichment (6-mer frequency, TF over GST control)
44 | GGAACA | 1.08 fold enrichment (6-mer frequency, TF over GST control)
45 | TGATAT | 1.12 fold enrichment (6-mer frequency, TF over GST control)
46 | CTTGTC | 1.24 fold enrichment (6-mer frequency, TF over GST control)
47 | ATACGC | 1.11 fold enrichment (6-mer frequency, TF over GST control)
48 | TGACGA | 1.17 fold enrichment (6-mer frequency, TF over GST control)
49 | CCGCAA | 1.47 fold enrichment (6-mer frequency, TF over GST control)
50 | ACCCCC | 1.15 fold enrichment (6-mer frequency, TF over GST control)
51 | TCAAAT | 1.09 fold enrichment (6-mer frequency, TF over GST control)
52 | GATTTG | 1.14 fold enrichment (6-mer frequency, TF over GST control)
53 | CGTCAC | 1.27 fold enrichment (6-mer frequency, TF over GST control)
54 | TTCGAG | 1.26 fold enrichment (6-mer frequency, TF over GST control)
55 | GGTTTC | 1.52 fold enrichment (6-mer frequency, TF over GST control)
56 | ACTGCG | 1.35 fold enrichment (6-mer frequency, TF over GST control)
57 | ACTGAC | 1.32 fold enrichment (6-mer frequency, TF over GST control)
58 | AAGTTG | 1.11 fold enrichment (6-mer frequency, TF over GST control)
59 | CGCACT | 1.18 fold enrichment (6-mer frequency, TF over GST control)
60 | ACATCG | 1.02 fold enrichment (6-mer frequency, TF over GST control)
